Source: PubChem BioAssay (NCI)
This is part of a sample that, as a whole, favours compounds with a hit. Of some 79,000 tested, about 15% had one in any assay. Active and inactive are the calls of the source. No stated cut-off is given here; in the data, active means growth inhibition above about 70%; inactive means the rest.

Tests used:
[1] = NCI Yeast Anticancer Drug Screen. Data for the rad52 strain (AID 147);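 further: 0% = growth of vehicle-treated control cultures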; conditions: S. cerevisiae rad52 mutant growth inhibition, hits give high values
Summary of the method: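 Compounds are applied to a genetically defined yeast strain lacking normal DNA damage repair, and inhibition of growth is expressed relative to cultures given vehicle only.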

[2] = NCI Yeast Anticancer Drug Screen. Data for the wt1 strain (AID 149);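 further: 0% = growth of vehicle-treated wt1 cultures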; conditions: S. cerevisiae wt1 strain (SPY 50644) growth inhibition, hits give high values
Summary of the method: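 Compounds are added to wt1 yeast cultures. Growth is then measured. Inhibition is expressed relative to vehicle-treated controls.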

[3] = NCI Yeast Anticancer Drug Screen. Data for the rad50EPP+ strain (AID 151);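 further: 0% = growth of vehicle-treated control cultures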; conditions: S. cerevisiae rad50 mutant strain, hits give high values
Summary of the method: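 Compounds were applied to the rad50EPP+ yeast strain, which bears a defined DNA repair alteration, and growth inhibition was determined relative to vehicle-treated cultures.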

[4] = NCI Yeast Anticancer Drug Screen. Data for the mgt1 strain (AID 153); conditions: S. cerevisiae mgt1 mutant growth inhibition, hits give high values
Summary of the method: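 Strain: mgt1 yeast, one of a set carrying defined DNA damage repair or cell cycle control alterations. Compound-treated growth compared with vehicle.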

[5] = NCI Yeast Anticancer Drug Screen. Data for the rad50 strain (AID 155);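 further: 0% = growth of vehicle-only cultures of the same strain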; conditions: S. cerevisiae rad50 strain growth inhibition, hits give high values
Summary of the method: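 Inhibition values express reduced yeast growth in compound-treated cultures relative to vehicle-treated controls.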

[6] = NCI Yeast Anticancer Drug Screen. Data for the mec2-1 strain (AID 157); conditions: S. cerevisiae mec2-1 strain, hits give high values
Summary of the method: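 Strain: mec2-1 (DNA repair/cell cycle alteration). Compound exposure, then growth measured; inhibition expressed relative to vehicle.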

[7] = NCI Yeast Anticancer Drug Screen. Data for the rad14 strain (AID 159);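 further: 0% = growth of vehicle-treated control cultures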; conditions: S. cerevisiae rad14 strain growth inhibition, hits give high values
Summary of the method: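 A mutant yeast strain defective in DNA damage repair is treated with compound; inhibition of its growth is scored against untreated, vehicle-exposed cultures.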

[8] = NCI Yeast Anticancer Drug Screen. Data for the sgs1 mgt1 strain (AID 161);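 further: 0% = growth of cultures given vehicle only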; conditions: S. cerevisiae sgs1 mgt1 strain, hits give high values
Summary of the method: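 Mutant yeast exposed to compound; growth scored against vehicle-only wells.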

[9] = NCI Yeast Anticancer Drug Screen. Data for the CLN2oe strain (AID 163);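 further: 0% = growth of vehicle-only control cultures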; conditions: S. cerevisiae CLN2oe strain, hits give high values
Summary of the method: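 Growth of a genetically modified yeast strain is measured after compound exposure and compared with cultures given vehicle alone.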

[10] = NCI Yeast Anticancer Drug Screen. Data for the cln2 rad14 strain (AID 165);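 further: 0% = growth equal to vehicle treated cultures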; conditions: S. cerevisiae cln2 rad14 strain, hits give high values
Summary of the method: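 Compounds are applied to the cln2 rad14 yeast strain, and growth is then compared with that of vehicle-treated cultures to give inhibition.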

[11] = NCI Yeast Anticancer Drug Screen. Data for the bub3 strain (AID 167); conditions: S. cerevisiae bub3 mutant strain, hits give high values
Summary of the method: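 Steps: expose the mutant yeast strain to compound; grow alongside vehicle-treated cultures; measure growth; express inhibition against the vehicle cultures.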

[12] = NCI Yeast Anticancer Drug Screen. Data for the wt2 strain (AID 169);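 further: 0% = growth of vehicle-treated yeast cultures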; conditions: S. cerevisiae wt2 strain growth inhibition, hits give high values
Summary of the method: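 This strain belongs to a panel of yeast strains with defined genetic alterations in DNA damage repair or cell cycle control. Compounds are applied, and growth inhibition is measured against vehicle-treated cultures.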

[13] = NCI Yeast Anticancer Drug Screen. Data for the mlh1 strain (AID 171);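 further: 0% = growth of vehicle-treated control cultures of the same strain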; conditions: S. cerevisiae mlh1 strain growth inhibition, hits give high values
Summary of the method: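 Growth of the mutant yeast strain after compound exposure, expressed as inhibition relative to vehicle-only controls.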

[14] = NCI Yeast Anticancer Drug Screen. Data for the sgs1 strain (AID 173);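 further: 0% = growth of vehicle-only control cultures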; conditions: S. cerevisiae sgs1 mutant, hits give high values
Summary of the method: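 Growth of a yeast strain bearing a defined genetic alteration is measured after compound treatment. Inhibition is expressed relative to vehicle-only controls.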

[15] = NCI Yeast Anticancer Drug Screen. Data for the mlh1 rad18 strain (AID 175); conditions: S. cerevisiae mlh1 rad18 strain growth inhibition, hits give high values
Summary of the method: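 Read-out is yeast growth inhibition, calculated against vehicle-only controls. The compound was applied to a strain engineered with DNA damage repair alterations.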

[16] = NCI Yeast Anticancer Drug Screen. Data for the rad18 strain (AID 177); conditions: S. cerevisiae rad18 mutant growth inhibition, hits give high values
Summary of the method: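 Growth of the mutant yeast strain after compound exposure, normalised to vehicle-only cultures.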

[17] = at 5.0 µM (retest, dose inferred, filed as 0.5)
[18] = at 50.0 µM (retest, dose inferred, filed as 5.0)

Measured: growth inhibition

O=C(O)C(=Cc1ccc(-c2ccccc2)cc1)C(=O)O
inactive: [1]; at 1.2 µM 6% | [1]; at 3.7 µM 10% | [1]; at 11.0 µM 24% | [1]; at 33.0 µM 50% | [2]; at 1.2 µM 2% | [2]; at 3.7 µM 4% | [2]; at 11.0 µM 16% | [2]; at 33.0 µM 55% | [3]; at 1.2 µM -1% | [3]; at 3.7 µM -1% | [3]; at 11.0 µM -1% | [3]; at 33.0 µM 6% | [3]; at 100.0 µM 25% | [4]; at 1.2 µM 2% | [4]; at 3.7 µM 4% | [4]; at 11.0 µM 22% | [4]; at 33.0 µM 58% | [5]; at 1.2 µM 0% | [5]; at 3.7 µM -5% | [5]; [17] 2% | [5]; at 11.0 µM 11% | [5]; at 33.0 µM 54% | [5]; [18] 23% | [5]; at 50.0 µM 60.1% | [6]; at 1.2 µM 4% | [6]; at 3.7 µM 7% | [6]; [17] -7% | [6]; at 11.0 µM 30% | [6]; at 33.0 µM 60% | [6]; [18] 63% | [6]; at 50.0 µM 46.5% | [7]; at 1.2 µM 5% | [7]; at 3.7 µM 8% | [7]; at 11.0 µM 17% | [7]; at 33.0 µM 46% | [8]; [17] 4% | [8]; [18] 24% | [8]; at 50.0 µM 31.5% | [9]; at 1.2 µM 5% | [9]; at 3.7 µM 7% | [9]; at 11.0 µM 22% | [9]; at 33.0 µM 56% | [10]; [17] 46% | [10]; [18] 27% | [10]; at 50.0 µM 23.7% | [11]; at 1.2 µM 1% | [11]; at 3.7 µM 1% | [11]; [17] -10% | [11]; at 11.0 µM 24% | [11]; [18] 43% | [12]; at 1.2 µM 0% | [12]; at 3.7 µM 3% | [12]; at 11.0 µM 17% | [12]; at 33.0 µM 61% | [13]; at 1.2 µM 3% | [13]; at 3.7 µM 5% | [13]; at 11.0 µM 23% | [13]; at 33.0 µM 69% | [14]; at 1.2 µM 3% | [14]; at 3.7 µM 7% | [14]; at 11.0 µM 26% | [15]; [17] -2% | [15]; [18] 19% | [16]; at 1.2 µM 3% | [16]; at 3.7 µM 7% | [16]; at 11.0 µM 20%
active: [1]; at 100.0 µM 87% | [2]; at 100.0 µM 88% | [4]; at 100.0 µM 90% | [5]; at 100.0 µM 88% | [6]; at 100.0 µM 92% | [7]; at 100.0 µM 90% | [9]; at 100.0 µM 88% | [11]; at 33.0 µM 72% | [11]; at 50.0 µM 71.8% | [11]; at 100.0 µM 93% | [12]; at 100.0 µM 89% | [13]; at 100.0 µM 94% | [14]; at 33.0 µM 72% | [14]; at 100.0 µM 92% | [15]; at 50.0 µM 70.9% | [16]; at 33.0 µM 70% | [16]; at 100.0 µM 91%

OC(CC(O)(C(F)(F)F)C(F)(F)F)c1ccc(C(O)CC(O)(C(F)(F)F)C(F)(F)F)cc1 (stereo unspecified)
active: [1]; at 11.0 µM 95% | [1]; at 33.0 µM 99% | [1]; at 100.0 µM 99% | [2]; at 11.0 µM 94% | [2]; at 33.0 µM 99% | [2]; at 100.0 µM 100% | [4]; at 11.0 µM 91% | [4]; at 33.0 µM 99% | [4]; at 100.0 µM 99% | [5]; at 11.0 µM 92% | [5]; at 33.0 µM 98% | [5]; [18] 100% | [5]; at 50.0 µM 99% | [5]; at 100.0 µM 92% | [6]; at 11.0 µM 94% | [6]; at 33.0 µM 99% | [6]; [18] 100% | [6]; at 50.0 µM 99.5% | [6]; at 100.0 µM 99% | [7]; at 11.0 µM 95% | [7]; at 33.0 µM 99% | [7]; at 100.0 µM 99% | [8]; [18] 100% | [8]; at 50.0 µM 99.5% | [9]; at 11.0 µM 99% | [9]; at 33.0 µM 99% | [9]; at 100.0 µM 100% | [10]; [18] 100% | [10]; at 50.0 µM 99.2% | [11]; at 11.0 µM 95% | [11]; at 33.0 µM 99% | [11]; [18] 100% | [11]; at 50.0 µM 99.5% | [11]; at 100.0 µM 99% | [12]; at 11.0 µM 98% | [12]; at 33.0 µM 99% | [12]; at 100.0 µM 100% | [13]; at 11.0 µM 90% | [13]; at 33.0 µM 99% | [13]; at 100.0 µM 99% | [14]; at 11.0 µM 87% | [14]; at 33.0 µM 99% | [14]; at 100.0 µM 99% | [15]; [18] 99% | [15]; at 50.0 µM 99.3% | [16]; at 11.0 µM 91% | [16]; at 33.0 µM 98% | [16]; at 100.0 µM 97%
inactive: [1]; at 1.2 µM 47% | [1]; at 3.7 µM 64% | [2]; at 1.2 µM 23% | [2]; at 3.7 µM 32% | [3]; at 1.2 µM -2% | [3]; at 3.7 µM 0% | [3]; at 11.0 µM 9% | [3]; at 33.0 µM 25% | [3]; at 100.0 µM 60% | [4]; at 1.2 µM 22% | [4]; at 3.7 µM 22% | [5]; at 1.2 µM 35% | [5]; at 3.7 µM 50% | [5]; [17] 36% | [6]; at 1.2 µM 18% | [6]; at 3.7 µM 38% | [6]; [17] 42% | [7]; at 1.2 µM 26% | [7]; at 3.7 µM 19% | [8]; [17] 26% | [9]; at 1.2 µM 3% | [9]; at 3.7 µM 68% | [10]; [17] 68% | [11]; at 1.2 µM -2% | [11]; at 3.7 µM 37% | [11]; [17] 15% | [12]; at 1.2 µM -1% | [12]; at 3.7 µM 17% | [13]; at 1.2 µM 19% | [13]; at 3.7 µM 11% | [14]; at 1.2 µM 26% | [14]; at 3.7 µM 26% | [15]; [17] 47% | [16]; at 1.2 µM 40% | [16]; at 3.7 µM 41%

COc1ccc2c3c1OC(C)C31CC(=O)CCC1CC2 (stereo unspecified)
inactive: [1]; at 1.2 µM -4% | [1]; at 3.7 µM -1% | [1]; at 11.0 µM 4% | [1]; at 33.0 µM 2% | [1]; at 100.0 µM 15% | [2]; at 1.2 µM -3% | [2]; at 3.7 µM -4% | [2]; at 11.0 µM -5% | [2]; at 33.0 µM -5% | [2]; at 100.0 µM -3% | [3]; at 1.2 µM -5% | [3]; at 3.7 µM 1% | [3]; at 11.0 µM 6% | [3]; at 33.0 µM -1% | [3]; at 100.0 µM 4% | [4]; at 1.2 µM -8% | [4]; at 3.7 µM -5% | [4]; at 11.0 µM -4% | [4]; at 33.0 µM -2% | [4]; at 100.0 µM -1% | [5]; at 1.2 µM -2% | [5]; at 3.7 µM 1% | [5]; [17] 13% | [5]; at 11.0 µM 3% | [5]; at 33.0 µM 4% | [5]; [18] 23% | [5]; at 50.0 µM 7.25% | [5]; at 100.0 µM 13% | [6]; at 1.2 µM -4% | [6]; at 3.7 µM -2%
